Drawing on PubChem BioAssay (NCI), this text covers growth for 37 compounds.

This is part of a sample that, as a whole, favours compounds with a hit. Of some 83,000 tested, about 20% had one in any assay.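 Activity criterion: percent growth below 10, measured after cells in 96-well plates were exposed to a single compound concentration for 48 hours.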 Unmarked numbers belong to inactive results. The source made the active and inactive calls.

For the test, the system named is HL-60(TB) leukemia. The experiment in a line: NCI-60 one-dose screen, 48 h (100 = growth as untreated, 0 = no growth, -100 = all killed). Particulars: 10 µM unless noted.
Regarding `S=c1[nH]nc2ccccn12`, the growth was 59.3%.

As to `COc1c(C)c2c(c(O)c1C/C=C(\C)CCC(=O)OCCN1CCOCC1)C(=O)OC2`, the growth was 36.7%.

Turning to `CN(C)CCN(Cc1ccccc1)c1ccc2ccccc2n1`, the growth was 89.7%.

Regarding `CCOc1cc(-c2ccc[nH]2)[nH]c1/C=C1\N=C(C)C(C(=O)OC)=C1C`, the growth is -42.7% (active).

Take `O=C(CCCC(=O)Nc1ccc(-n2nnc3cc(Cl)c(Cl)cc32)cc1)Nc1ccc(-n2nnc3cc(Cl)c(Cl)cc32)cc1`: the growth was 75.9%.

Take `CC1=C(C(=O)Nc2nc(-c3ccc(Cl)cc3)cs2)[C@H](c2ccc(O)cc2)NC(=O)N1`: the growth is 98.7%.

`CCCC(O)Cn1ncc(C(=O)OCC)c1NC(=O)NCc1cccc(C(F)(F)F)c1` (configuration not stated): the growth is 71.2%.

With `COc1ccc(CN(c2ccc(C)cc2)C2OC(=O)c3ccccc32)cc1OC` (configuration not stated), the growth was 96.9%.

Turning to `CCS(=O)(=O)N[C@@H]1O[C@H](COC(C)=O)C(OC(C)=O)[C@H](OC(C)=O)C1OC(C)=O` (some centres not stated), the growth is 117%.

`O=[N+]([O-])c1cccc(-c2nc3sccn3c2-c2ccnc(NCCCNS(=O)(=O)c3ccc(C(F)(F)F)cc3)n2)c1`: the growth is 0.27% (active).

In the case of `CC1(C)CC[C@]23CC[C@]4(C)[C@H](CC[C@@H]5[C@@]6(C)CCCNC(C)(C)[C@@H]6CC[C@]54C)[C@H]2[C@H]1OC3`, the growth is -65.5% (active).

In the case of `C=CCOc1ccc2c(C)cc(=O)oc2c1`, the growth is 118%.

On to `CC(=O)c1ccc(Nc2nc(NCCO)nc(Nc3ccc(Cl)cc3)n2)cc1`, for which the growth is 103%.

On to `COc1cc(/C=C/C(=O)/C=C/c2cc(OC)c3c(c2OC)OCO3)c(OC)c2c1OCO2`, for which the growth is 27.2%.

On to `CCO/C=N/C1=C(C#N)C(c2ccc(Cl)cc2)c2c(c3ccccc3n(C)c2=O)O1` (configuration not stated), for which the growth was 53.4%.

`COc1ccccc1CNCCCN1C(=O)c2ccc3c4c(ccc(c24)C1=O)C(=O)N(CCCNCCCN)C3=O`: the growth was -42.3% (active).

Consider `COc1ccc(-c2cc(-c3ccc(Cl)cc3)nc(SCCCC(=O)NO)n2)cc1`, for which the growth was -22.9% (active).

As for `CNc1nc2c(s1)C(c1cccc(F)c1)CC(=O)N2` (configuration not stated), the growth is 97.5%.

`O=C(NC1CC1)c1ccc(-c2nc3ccc4[nH]ncc4c3c3c2CCCC3)cc1`: the growth was 28.6%.

`CCCCOc1ccc(/C=C2/SC(N3CCCC3)=NC2=O)cc1`: the growth is 98%.

For `O[C@@H](c1cc(C(F)(F)F)nc2c(C(F)(F)F)cccc12)[C@H]1CCCCN1`, the growth is 59.4%.

In the case of `CN1CC=C(c2cc(NC(=O)Nc3ccc(Oc4ccnc(NC(=O)C5CC5)c4)c(F)c3)cc(C(F)(F)F)c2)CC1`, the growth was -18.3% (active).

As to `COc1cc(-c2nc3ccc(C)cc3[nH]2)ccc1OCC(=O)N=Nc1c(O)[nH]c2ccc(Cl)cc12`, the growth was -55.6% (active).

For the compound `O=C(N/N=C\c1ccc(Cl)cc1Cl)c1ccncc1`, the growth is 87.6%.

In the case of `Cc1cc(N2CCCCC2)nc(NCc2cc(Nc3ccnc4cc(Cl)ccc34)ccc2F)n1`, the growth was -65.7% (active).

Regarding `COc1ccc(/C=C2/C(=O)N=C3N2NC(c2ccccc2)=CN3c2ccccc2)cc1`, the growth was 101%.

Take `COc1ccc(C=C2c3ccccc3-c3ccccc32)cc1`: the growth is 23.6%.

With `C=C1CC[C@@H]2[C@](C)(COC(C)=O)[C@H](OC(C)=O)CC[C@@]2(C)[C@@H]1C/C=C1/C(=O)OC[C@H]1OC(C)=O`, the growth was 79.1%.

Regarding `CCOc1ccccc1C(=O)N1CCN(c2cc(Cl)cc(Cl)c2)CC1`, the growth was -59% (active).

For `Fc1ccc(Cn2cc(CSc3nc4ccccc4o3)nn2)cc1`, the growth is 104%.

Consider `CCN(CC)CCCNc1cccc2c(C)cc(OC)nc12`, for which the growth was 106%.

For the compound `COc1ccc(C2=NN(C(=O)c3cc(-c4ccc(C)cc4)nc4ccccc34)C(c3cc(-c4ccccc4)nn3-c3ccccc3)C2)cc1` (configuration not stated), the growth is 90.6%.

Take `COc1ccc(C(=O)Cn2c(C(=O)c3ccc(OC)cc3)nc3ccccc32)cc1`: the growth is -50.7% (active).

Regarding `Clc1ccc2c(NCCCNC3CCCCC3)ccnc2c1`, the growth was 96.1%.

In the case of `CCOC(=O)c1nn(C2CCCCO2)c2ccc(NC(=O)Cn3nnc4ccccc43)cc12` (configuration not stated), the growth was 98.8%.

Take `O=S(=O)(Oc1ccc(-c2ccc3sccc3c2)cc1)c1ccc(F)cc1`: the growth was 97.1%.

On to `C#Cc1cc2c(N)c(C(=O)c3cc(OC)c(OC)c(OC)c3)[nH]c2cc1OC`, for which the growth was -6.26% (active).
